In article PMC7862700, “An all-to-all approach to the identification of sequence-specific readers for epigenetic DNA modifications on cytosine”:

Legend:
Assay in all cases: DAPPL (digital affinity profiling via proximity ligation, sequencing); 10 mM Tris-HCl pH 7.5, 50 mM NaCl, 1 mM DTT, 4% glycerol, room temperature, 30 min; GST-TFs on glutathione beads, 16-mer random dsDNA library, 0.1% formaldehyde crosslink after washing; high values mean tight binding
Details in all cases: protein: recombinant; tags: N-terminal GST; dsDNA, one strand shown
ELK1 = molecular target: T1, ELK1 (Homo sapiens, UniProt P19419 1-428)
T1 sequence: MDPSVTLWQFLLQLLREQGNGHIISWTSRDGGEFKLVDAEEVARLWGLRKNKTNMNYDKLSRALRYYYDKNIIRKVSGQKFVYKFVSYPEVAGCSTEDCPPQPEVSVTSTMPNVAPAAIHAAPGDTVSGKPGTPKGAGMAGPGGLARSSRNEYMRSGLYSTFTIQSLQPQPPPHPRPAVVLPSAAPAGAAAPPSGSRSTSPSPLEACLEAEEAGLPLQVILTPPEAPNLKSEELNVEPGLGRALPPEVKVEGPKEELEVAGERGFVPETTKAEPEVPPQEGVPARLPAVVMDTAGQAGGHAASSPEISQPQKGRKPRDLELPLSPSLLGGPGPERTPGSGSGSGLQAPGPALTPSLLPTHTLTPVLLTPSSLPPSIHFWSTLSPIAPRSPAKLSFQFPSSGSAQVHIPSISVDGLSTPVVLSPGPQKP
In short: (§1)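 Binding signal is each hexamer's read frequency for a factor divided by its frequency in the tag-only sample. The factors were GST-fused human transcription factors from yeast, captured on glutathione beads, DNA-barcoded and pooled with that sample. Pools were incubated with 200 nmole of a random double-stranded 16-mer DNA library in Tris/NaCl/DTT/glycerol buffer at room temperature for 30 min, then washed, crosslinked with 0.1% formaldehyde, proximity-ligated with BsaI/T4 ligase (1 h, 37 °C), PCR-amplified and sequenced on an Illumina NextSeq500.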

GABPA = molecular target: T2, GABPA (Homo sapiens, UniProt Q06546 1-454)
T2 sequence: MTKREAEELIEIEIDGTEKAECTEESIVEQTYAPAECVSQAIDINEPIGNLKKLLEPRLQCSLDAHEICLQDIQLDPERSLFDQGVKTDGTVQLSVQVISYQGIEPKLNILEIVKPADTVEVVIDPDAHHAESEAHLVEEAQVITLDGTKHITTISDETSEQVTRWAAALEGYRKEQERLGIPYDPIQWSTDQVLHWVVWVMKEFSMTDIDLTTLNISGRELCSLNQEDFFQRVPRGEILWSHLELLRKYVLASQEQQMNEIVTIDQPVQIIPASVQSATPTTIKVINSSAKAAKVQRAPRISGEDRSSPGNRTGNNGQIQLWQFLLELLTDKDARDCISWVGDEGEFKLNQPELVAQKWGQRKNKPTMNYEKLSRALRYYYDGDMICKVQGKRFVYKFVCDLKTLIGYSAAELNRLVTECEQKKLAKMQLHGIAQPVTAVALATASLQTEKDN
In short: as §1

ERG = molecular target: T3, ERG (Homo sapiens, UniProt P11308 1-479)
T3 sequence: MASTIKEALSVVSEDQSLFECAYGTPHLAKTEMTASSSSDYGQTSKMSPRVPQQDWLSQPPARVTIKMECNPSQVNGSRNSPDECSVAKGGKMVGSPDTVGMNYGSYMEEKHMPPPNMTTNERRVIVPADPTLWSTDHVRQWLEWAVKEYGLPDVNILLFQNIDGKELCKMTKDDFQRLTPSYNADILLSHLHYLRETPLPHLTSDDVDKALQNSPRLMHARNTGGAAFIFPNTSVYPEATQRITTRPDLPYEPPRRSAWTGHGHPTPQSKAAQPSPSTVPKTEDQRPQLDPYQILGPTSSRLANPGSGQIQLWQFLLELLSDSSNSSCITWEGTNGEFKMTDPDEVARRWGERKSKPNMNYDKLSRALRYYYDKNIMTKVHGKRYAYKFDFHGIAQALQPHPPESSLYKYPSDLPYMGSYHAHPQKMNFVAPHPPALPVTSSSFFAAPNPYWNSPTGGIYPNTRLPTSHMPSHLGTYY
In short: as §1

ELF1 = ELF1 (Homo sapiens, UniProt P32519 1-619)
Chain of ELF1 (P32519 whole entry): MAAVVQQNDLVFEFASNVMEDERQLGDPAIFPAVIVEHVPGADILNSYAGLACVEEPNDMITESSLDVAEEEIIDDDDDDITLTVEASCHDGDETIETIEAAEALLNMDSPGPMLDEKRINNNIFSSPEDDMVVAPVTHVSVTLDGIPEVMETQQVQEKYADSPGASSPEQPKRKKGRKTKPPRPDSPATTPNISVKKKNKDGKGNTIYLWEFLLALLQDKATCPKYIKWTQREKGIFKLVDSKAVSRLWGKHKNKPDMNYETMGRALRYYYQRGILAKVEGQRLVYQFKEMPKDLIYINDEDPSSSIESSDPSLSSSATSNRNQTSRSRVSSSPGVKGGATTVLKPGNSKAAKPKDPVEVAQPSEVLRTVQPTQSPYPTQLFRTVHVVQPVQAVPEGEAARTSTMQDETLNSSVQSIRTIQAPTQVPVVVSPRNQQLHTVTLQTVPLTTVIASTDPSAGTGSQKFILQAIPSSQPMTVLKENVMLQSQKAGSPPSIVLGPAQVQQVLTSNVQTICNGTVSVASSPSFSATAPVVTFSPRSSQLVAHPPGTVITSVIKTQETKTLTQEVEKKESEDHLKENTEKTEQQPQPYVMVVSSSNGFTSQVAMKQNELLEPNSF
In short: as §1

EHF = molecular target: T4, EHF (Homo sapiens, UniProt Q9NZC4 1-300)
T4 sequence: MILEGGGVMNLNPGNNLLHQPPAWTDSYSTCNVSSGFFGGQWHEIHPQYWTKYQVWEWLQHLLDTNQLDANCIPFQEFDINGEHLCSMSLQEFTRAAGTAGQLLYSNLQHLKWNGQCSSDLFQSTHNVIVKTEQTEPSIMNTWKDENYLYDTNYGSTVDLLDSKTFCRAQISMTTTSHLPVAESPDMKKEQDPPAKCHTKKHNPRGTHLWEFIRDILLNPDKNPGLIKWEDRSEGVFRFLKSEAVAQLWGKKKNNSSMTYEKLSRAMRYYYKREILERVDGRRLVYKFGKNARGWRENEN
In short: as §1

SPIB = SPIB (Homo sapiens, UniProt Q01892 1-262)
Chain of SPIB (Q01892 whole entry): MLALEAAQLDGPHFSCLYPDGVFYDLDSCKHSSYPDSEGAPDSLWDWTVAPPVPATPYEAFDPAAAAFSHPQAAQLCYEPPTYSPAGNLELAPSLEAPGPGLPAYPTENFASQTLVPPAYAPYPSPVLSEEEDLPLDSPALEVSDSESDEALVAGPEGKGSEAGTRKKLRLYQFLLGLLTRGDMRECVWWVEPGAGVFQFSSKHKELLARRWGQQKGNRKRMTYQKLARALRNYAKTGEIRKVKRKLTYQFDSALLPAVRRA
In short: as §1

FEV = molecular target: T5, FEV (Homo sapiens, UniProt Q99581 1-238)
T5 sequence: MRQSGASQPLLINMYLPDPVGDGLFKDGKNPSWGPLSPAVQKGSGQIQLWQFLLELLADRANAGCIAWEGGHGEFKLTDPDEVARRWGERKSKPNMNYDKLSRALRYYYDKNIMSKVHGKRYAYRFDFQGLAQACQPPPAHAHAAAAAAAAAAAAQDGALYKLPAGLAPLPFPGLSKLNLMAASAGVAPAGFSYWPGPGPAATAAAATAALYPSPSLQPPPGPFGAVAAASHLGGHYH
In short: as §1

ETV5 = ETV5 (Homo sapiens, UniProt P41161 1-510)
Chain of ETV5 (P41161 whole entry): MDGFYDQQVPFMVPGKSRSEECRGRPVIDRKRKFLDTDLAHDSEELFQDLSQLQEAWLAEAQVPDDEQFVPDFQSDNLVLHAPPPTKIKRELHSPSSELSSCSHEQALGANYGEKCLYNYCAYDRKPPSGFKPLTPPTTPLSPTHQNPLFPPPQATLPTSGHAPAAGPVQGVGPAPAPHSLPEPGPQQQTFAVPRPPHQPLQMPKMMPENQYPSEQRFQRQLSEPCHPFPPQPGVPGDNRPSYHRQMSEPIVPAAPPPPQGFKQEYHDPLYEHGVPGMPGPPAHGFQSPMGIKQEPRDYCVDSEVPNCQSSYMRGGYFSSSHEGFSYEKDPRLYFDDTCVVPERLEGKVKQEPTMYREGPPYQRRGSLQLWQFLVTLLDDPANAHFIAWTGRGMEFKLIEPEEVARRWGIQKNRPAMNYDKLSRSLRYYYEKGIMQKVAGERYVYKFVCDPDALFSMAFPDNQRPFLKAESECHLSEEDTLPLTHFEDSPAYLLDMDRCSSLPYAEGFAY
In short: as §1

ELF4 = ELF4 (Homo sapiens, UniProt Q99607 1-663)
Chain of ELF4 (Q99607 whole entry): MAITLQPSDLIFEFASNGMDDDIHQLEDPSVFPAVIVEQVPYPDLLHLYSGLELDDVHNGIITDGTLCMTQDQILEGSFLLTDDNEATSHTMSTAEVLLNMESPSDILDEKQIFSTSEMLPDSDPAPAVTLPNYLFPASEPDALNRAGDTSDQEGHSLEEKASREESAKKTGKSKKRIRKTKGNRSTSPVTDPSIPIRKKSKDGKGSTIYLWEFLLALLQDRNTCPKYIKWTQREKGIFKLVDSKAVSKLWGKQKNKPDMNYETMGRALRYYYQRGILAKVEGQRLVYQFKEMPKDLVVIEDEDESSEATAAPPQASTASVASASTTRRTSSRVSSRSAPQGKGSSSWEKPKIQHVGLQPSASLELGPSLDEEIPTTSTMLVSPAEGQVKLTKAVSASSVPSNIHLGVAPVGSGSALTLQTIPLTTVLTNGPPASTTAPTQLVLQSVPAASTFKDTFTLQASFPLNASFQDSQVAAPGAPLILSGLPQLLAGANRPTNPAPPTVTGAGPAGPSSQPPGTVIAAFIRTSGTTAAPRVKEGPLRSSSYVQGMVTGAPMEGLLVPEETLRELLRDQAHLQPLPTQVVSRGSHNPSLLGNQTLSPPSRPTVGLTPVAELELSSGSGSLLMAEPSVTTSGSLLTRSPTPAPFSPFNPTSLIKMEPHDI
In short: as §1

ELK4 = molecular target: T6, ELK4 (Homo sapiens, UniProt P28324-2 1-405)
T6 sequence: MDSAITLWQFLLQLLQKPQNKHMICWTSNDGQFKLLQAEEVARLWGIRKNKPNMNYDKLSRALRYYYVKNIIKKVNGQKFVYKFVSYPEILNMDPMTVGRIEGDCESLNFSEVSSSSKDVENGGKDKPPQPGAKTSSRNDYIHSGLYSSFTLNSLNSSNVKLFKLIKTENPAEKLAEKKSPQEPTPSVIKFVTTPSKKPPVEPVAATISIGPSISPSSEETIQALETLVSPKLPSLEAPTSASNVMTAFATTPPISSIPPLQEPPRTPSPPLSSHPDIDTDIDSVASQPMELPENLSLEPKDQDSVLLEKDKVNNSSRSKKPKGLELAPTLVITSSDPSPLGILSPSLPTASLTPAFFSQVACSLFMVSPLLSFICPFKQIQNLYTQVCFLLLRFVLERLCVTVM
In short: as §1

ELF3 = molecular target: T7, ELF3 (Homo sapiens, UniProt P78545 1-371)
T7 sequence: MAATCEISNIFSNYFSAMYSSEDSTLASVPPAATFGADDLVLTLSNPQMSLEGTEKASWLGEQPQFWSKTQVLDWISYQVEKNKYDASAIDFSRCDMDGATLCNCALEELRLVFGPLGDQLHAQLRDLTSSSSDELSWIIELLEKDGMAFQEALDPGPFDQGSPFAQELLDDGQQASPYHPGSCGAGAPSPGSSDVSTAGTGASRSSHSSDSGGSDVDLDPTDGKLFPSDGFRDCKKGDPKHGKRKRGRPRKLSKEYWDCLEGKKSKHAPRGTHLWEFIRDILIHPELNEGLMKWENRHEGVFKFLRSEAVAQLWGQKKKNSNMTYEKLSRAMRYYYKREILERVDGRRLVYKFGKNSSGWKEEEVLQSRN
In short: as §1

ETV1 = ETV1 (Homo sapiens, UniProt P50549 1-477)
Chain of ETV1 (P50549 whole entry): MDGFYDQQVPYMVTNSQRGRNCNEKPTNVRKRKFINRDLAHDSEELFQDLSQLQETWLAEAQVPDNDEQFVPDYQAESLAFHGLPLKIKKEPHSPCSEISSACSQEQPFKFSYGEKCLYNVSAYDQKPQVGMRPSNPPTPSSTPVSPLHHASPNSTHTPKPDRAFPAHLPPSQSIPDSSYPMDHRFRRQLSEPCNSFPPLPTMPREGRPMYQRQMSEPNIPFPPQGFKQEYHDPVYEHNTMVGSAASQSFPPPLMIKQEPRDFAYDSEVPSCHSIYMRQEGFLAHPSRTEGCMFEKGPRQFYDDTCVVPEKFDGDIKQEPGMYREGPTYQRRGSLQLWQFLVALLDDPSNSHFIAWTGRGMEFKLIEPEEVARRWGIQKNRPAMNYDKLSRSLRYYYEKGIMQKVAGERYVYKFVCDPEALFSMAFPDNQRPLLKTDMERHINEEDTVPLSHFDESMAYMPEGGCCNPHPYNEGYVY
In short: as §1

ERF = molecular target: T8, ERF (Homo sapiens, UniProt P50548 1-548)
T8 sequence: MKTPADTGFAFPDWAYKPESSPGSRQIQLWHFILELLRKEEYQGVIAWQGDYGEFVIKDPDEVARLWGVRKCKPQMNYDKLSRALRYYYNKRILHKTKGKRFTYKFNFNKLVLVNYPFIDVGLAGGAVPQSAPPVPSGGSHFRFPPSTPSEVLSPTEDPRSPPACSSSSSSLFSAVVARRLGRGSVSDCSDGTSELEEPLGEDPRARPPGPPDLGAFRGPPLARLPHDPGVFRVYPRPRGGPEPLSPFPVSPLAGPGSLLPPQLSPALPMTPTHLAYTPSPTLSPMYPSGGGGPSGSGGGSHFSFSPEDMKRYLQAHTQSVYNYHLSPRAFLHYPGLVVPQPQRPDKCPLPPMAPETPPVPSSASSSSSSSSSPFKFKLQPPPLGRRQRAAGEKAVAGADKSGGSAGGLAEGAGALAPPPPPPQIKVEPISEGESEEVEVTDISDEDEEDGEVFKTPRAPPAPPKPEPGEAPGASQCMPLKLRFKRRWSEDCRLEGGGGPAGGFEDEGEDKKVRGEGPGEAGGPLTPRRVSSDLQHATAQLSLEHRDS
In short: as §1

ETV3L = molecular target: T9, ETV3L (Homo sapiens, UniProt Q6ZN32 1-361)
T9 sequence: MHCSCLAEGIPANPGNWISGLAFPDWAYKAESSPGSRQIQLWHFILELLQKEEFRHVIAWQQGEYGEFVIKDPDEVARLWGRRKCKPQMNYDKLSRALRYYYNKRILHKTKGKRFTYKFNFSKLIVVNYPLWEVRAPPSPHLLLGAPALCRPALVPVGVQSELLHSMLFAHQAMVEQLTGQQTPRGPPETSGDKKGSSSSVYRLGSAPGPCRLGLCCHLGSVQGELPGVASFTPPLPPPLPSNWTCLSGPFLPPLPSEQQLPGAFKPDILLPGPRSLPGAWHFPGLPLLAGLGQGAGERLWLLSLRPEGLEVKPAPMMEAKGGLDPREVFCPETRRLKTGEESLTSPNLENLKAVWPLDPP
In short: as §1

ETS2 = molecular target: T10, ETS2 (Homo sapiens, UniProt P15036 1-469)
T10 sequence: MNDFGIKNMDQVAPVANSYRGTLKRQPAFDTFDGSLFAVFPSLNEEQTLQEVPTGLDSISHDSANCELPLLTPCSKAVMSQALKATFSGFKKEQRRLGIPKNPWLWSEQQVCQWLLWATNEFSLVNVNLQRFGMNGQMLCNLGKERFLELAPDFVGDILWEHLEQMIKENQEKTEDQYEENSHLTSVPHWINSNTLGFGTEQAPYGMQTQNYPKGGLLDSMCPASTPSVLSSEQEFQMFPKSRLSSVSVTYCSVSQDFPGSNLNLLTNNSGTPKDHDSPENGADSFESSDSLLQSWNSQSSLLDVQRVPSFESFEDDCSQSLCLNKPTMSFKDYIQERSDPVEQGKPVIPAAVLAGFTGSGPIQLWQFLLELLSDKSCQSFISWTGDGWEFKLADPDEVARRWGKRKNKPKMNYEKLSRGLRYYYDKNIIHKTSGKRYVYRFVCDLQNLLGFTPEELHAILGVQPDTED
In short: as §1

SPDEF = molecular target: T11, SPDEF (Homo sapiens, UniProt O95238 1-335)
T11 sequence: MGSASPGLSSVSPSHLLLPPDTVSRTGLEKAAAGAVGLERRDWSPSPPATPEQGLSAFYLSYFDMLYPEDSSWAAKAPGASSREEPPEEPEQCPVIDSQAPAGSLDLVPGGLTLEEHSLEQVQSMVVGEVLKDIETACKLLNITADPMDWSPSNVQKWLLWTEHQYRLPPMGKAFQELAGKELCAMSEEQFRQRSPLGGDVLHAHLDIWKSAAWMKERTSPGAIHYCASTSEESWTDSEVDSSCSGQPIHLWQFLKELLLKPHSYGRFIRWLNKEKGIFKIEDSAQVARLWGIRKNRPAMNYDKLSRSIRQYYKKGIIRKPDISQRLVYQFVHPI
In short: as §1

ETV3 = molecular target: T12, ETV3 (Homo sapiens, UniProt P41162-2 1-143)
T12 sequence: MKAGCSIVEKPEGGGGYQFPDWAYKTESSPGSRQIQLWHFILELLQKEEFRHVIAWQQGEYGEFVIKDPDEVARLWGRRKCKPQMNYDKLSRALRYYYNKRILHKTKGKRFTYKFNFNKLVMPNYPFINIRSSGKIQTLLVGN
In short: as §1

ETV6 = ETV6 (Homo sapiens, UniProt P41212 1-452)
Chain of ETV6 (P41212 whole entry): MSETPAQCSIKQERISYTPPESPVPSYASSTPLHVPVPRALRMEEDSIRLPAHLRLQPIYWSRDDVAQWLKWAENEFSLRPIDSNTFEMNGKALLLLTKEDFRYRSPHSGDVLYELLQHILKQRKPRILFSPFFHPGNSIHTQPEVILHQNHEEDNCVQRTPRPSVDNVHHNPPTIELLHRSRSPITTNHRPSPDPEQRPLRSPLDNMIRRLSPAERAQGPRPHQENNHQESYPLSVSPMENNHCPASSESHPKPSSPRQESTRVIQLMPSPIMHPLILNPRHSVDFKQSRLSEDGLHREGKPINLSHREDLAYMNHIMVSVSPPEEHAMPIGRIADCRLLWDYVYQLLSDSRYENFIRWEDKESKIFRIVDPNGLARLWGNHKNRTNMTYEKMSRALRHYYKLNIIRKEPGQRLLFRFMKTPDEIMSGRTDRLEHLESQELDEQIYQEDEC
In short: as §1

Sequence: CACCGG
- binding signal (ELK1): 1.16 fold enrichment (6-mer frequency, TF over GST control)
- binding signal (GABPA): 1.04 fold enrichment (6-mer frequency, TF over GST control)
- binding signal (ERG): 1.27 fold enrichment (6-mer frequency, TF over GST control)
- binding signal (ELF1): 1.09 fold enrichment (6-mer frequency, TF over GST control)
- binding signal (EHF): 1.13 fold enrichment (6-mer frequency, TF over GST control)
- binding signal (SPIB): 1.16 fold enrichment (6-mer frequency, TF over GST control)
- binding signal (FEV): 1.75 fold enrichment (6-mer frequency, TF over GST control)
- binding signal (ETV5): 1.21 fold enrichment (6-mer frequency, TF over GST control)
- binding signal (ELF4): 1.16 fold enrichment (6-mer frequency, TF over GST control)
- binding signal (ELK4): 1.05 fold enrichment (6-mer frequency, TF over GST control)
- binding signal (ELF3): 1.17 fold enrichment (6-mer frequency, TF over GST control)
- binding signal (ETV1): 1.21 fold enrichment (6-mer frequency, TF over GST control)
- binding signal (ERF): 1.08 fold enrichment (6-mer frequency, TF over GST control)
- binding signal (ETV3L): 1.14 fold enrichment (6-mer frequency, TF over GST control)
- binding signal (ETS2): 1.17 fold enrichment (6-mer frequency, TF over GST control)
- binding signal (SPDEF): 1.08 fold enrichment (6-mer frequency, TF over GST control)
- binding signal (ETV3): 1.14 fold enrichment (6-mer frequency, TF over GST control)
- binding signal (ETV6): 1.09 fold enrichment (6-mer frequency, TF over GST control)
